Inconclusive results are not listed. Active and inactive are the calls of the source. Unless noted, calls follow the shape of the dose curve; as a rule, active = well fitted curve in the direction sought with a large enough effect in the repeat runs; inconclusive = weak or mixed curves; inactive = no such curve, though single readings can be large; an effect the other way counts as inactive or inconclusive.
Key:
[1] = qHTS RealTime-Glo MT Cell Viability Assay in HEK293 cells - 0 hour (AID 1224880); also: top concentration of the series differs between compounds; nearly all actives have a fitted effect of over 45% in size
Method in brief: (§1)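 Tox21 screen in HEK293 using RealTime-Glo MT chemistry, with cells and reagent co-dispensed. Luminescence proportional to viable cell number was captured at intervals during 40 h compound exposure at 37 C.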

[2] = A CellTox Green Cytotoxicity Assay to monitor cytotoxicity in HEK293 cells - 32 hour (AID 1224881); also: nearly all actives have a fitted effect of over 40% in size
Method in brief: (§2)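 Seeding of HEK293 cells together with cytotoxicity dye preceded a 5 h incubation at 37 C/5% CO2. Test compounds in DMSO were then added and fluorescence monitored across 40 h.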

[3] = A CellTox Green Cytotoxicity Assay to monitor cytotoxicity in HepG2 cells - 0 hour (AID 1224882); also: nearly all actives have a fitted effect of over 35% in size
Method in brief: (§3)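 Nonlytic assay: viable cells exclude the dye, so fluorescence scales with cell death. HepG2 at 600 cells/well, compounds added after 5 h, signal read across 40 h.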

[4] = A CellTox Green Cytotoxicity Assay to monitor cytotoxicity in HepG2 cells - 32 hour (AID 1224883); also: nearly all actives have a fitted effect of over 50% in size
Method in brief: as §3

[5] = A CellTox Green Cytotoxicity Assay to monitor cytotoxicity in HEK293 cells - 8 hour (AID 1224884); also: nearly all actives have a fitted effect of over 35% in size
Method in brief: as §2

[6] = qHTS RealTime-Glo MT Cell Viability Assay in HepG2 cells - 16 hour (AID 1224885); also: nearly all actives have a fitted effect of over 50% in size
Method in brief: (§4)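 HepG2 suspension premixed with RealTime-Glo reagents is plated at 600 cells per well and left 5 h at 37 C/5% CO2. Compounds in DMSO then go in, and bioluminescence reflecting viable cell number is recorded over 40 h.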

[7] = qHTS RealTime-Glo MT Cell Viability Assay in HEK293 cells - 24 hour (AID 1224886); also: nearly all actives have a fitted effect of over 50% in size; also: potency is read from the fitted curve at half-maximal effect
Method in brief: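 Reads taken at 0, 8, 16, 24, 32 and 40 h from the same wells. HEK293 cells (600/well) carried RealTime-Glo reagents from seeding, with compound added after a 5 h settle at 37 C.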

[8] = qHTS RealTime-Glo MT Cell Viability Assay in HEK293 cells - 8 hour (AID 1224887); also: nearly all actives have a fitted effect of over 50% in size; also: potency is read from the fitted curve at half-maximal effect
Method in brief: as §1

[9] = A CellTox Green Cytotoxicity Assay to monitor cytotoxicity in HEK293 cells - 16 hour (AID 1224888); also: nearly all actives have a fitted effect of over 35% in size
Method in brief: as §2

[10] = qHTS RealTime-Glo MT Cell Viability Assay in HepG2 cells - 0 hour (AID 1224889); also: nearly all actives have a fitted effect of over 50% in size
Method in brief: as §4

[11] = A CellTox Green Cytotoxicity Assay to monitor cytotoxicity in HepG2 cells - 8 hour (AID 1224890); also: nearly all actives have a fitted effect of over 45% in size
Method in brief: as §3

[12] = biological target: Estrogen receptor (Homo sapiens) (UniProt P03372); assay: qHTS assay to identify small molecule antagonists of the estrogen receptor alpha (ER-alpha) signaling pathway using the BG1 cell line in the presence of 0.1 nM 17-beta-estradiol (AID 1259244); also: nearly all actives have a fitted effect of over 50% in size
Method in brief: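 VM7Luc4E2; 4xERE-luciferase; 0.1 nM E2 final; 22 h co-incubation, 37C; ONE-Glo luminescence after 30 min at room temperature.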

[13] = qHTS assay to identify small molecule HDAC inhibitors (AID 1259364); also: potency is read from the fitted curve at half-maximal effect;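 also: wild-type HCT-116 cells with endogenous class I/II HDAC activity; nearly all actives have a fitted effect of over 45% in size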
Method in brief: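 Relative class I and II HDAC activity is taken from the luminogenic signal in HCT-116 cells, with compound exposure 2 hr and reagent development 30 min at room temperature.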

[14] = qHTS assay to identify small molecule HDAC inhibitors - cell viability counter screen (AID 1259365)
Method in brief: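 Following a 2hr exposure of overnight-plated wild-type HCT-116 cells to DMSO-delivered compounds, CellTiter-Glo was added and luminescence recorded after 30min at room temperature.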

[15] = qHTS assay to identify small molecule antagonists of the estrogen receptor alpha (ER-alpha) signaling pathway using the BG1 cell line in the presence of 0.1 nM 17-beta-estradiol - cell viability counter screen (AID 1259241); also: nearly all actives have a fitted effect of over 40% in size
Method in brief: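 Measures cytotoxicity alongside the ER-alpha antagonist readout: VM7Luc4E2 cells, charcoal-stripped serum, 0.1 nM 17beta-estradiol final, 22 hr compound incubation at 37C, CellTiter-Fluor fluorescence.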

[16] = qHTS assay to identify small molecule antagonists of the androgen receptor (AR) signaling pathway using the MDA cell line in the presence of 0.5 nM R1881 - cell viability counter screen (AID 1259242); also: nearly all actives have a fitted effect of over 45% in size
Method in brief: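 R1881 at 0.5 nM final stimulated MDA-kb2 cells during 16 hr compound treatment at 37C. Cytotoxicity read: CellTiter-Fluor fluorescence after 30 min.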

[17] = qHTS assay to identify small molecule antagonists of the sonic hedgehog signaling (Shh) pathway - cell viability counter screen (AID 1259367); also: nearly all actives have a fitted effect of over 55% in size; also: potency is read from the fitted curve at half-maximal effect
Method in brief: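 NIH/3T3-derived Gli1-Luc reporter cells (2,000 per well) rested 4 hr at 37 C, then received DMSO compounds plus conditioned medium. After 23 hr of treatment, CellTiter-Fluor was added for 1 hr at 37C and fluorescence read.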

[18] = qHTS assay to identify small molecule agonists of the sonic hedgehog signaling (Shh) pathway - cell viability counter screen (AID 1259366); also: nearly all actives have a fitted effect of over 50% in size; also: potency is read from the fitted curve at half-maximal effect
Method in brief: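 After a 4hr attachment at 37C, NIH/3T3 cells bearing an integrated Gli1-driven luciferase reporter were dosed with compounds. Treatment lasted 24hr, with the final hour including CellTiter-Fluor for a fluorescence viability measurement.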

[19] = biological target: Androgen receptor (Homo sapiens) (UniProt P10275); assay: qHTS assay to identify small molecule antagonists of the androgen receptor (AR) signaling pathway using the MDA cell line in the presence of 0.5 nM R1881 (AID 1259243); also: nearly all actives have a fitted effect of over 50% in size
Method in brief: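 We exposed MDA-kb2 cells to compounds under 0.5 nM R1881 stimulation for 16 hr at 37C and quantified MMTV-driven luciferase by luminescence.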

[20] = qHTS assay to identify small molecule phospholipidosis (PLD) inducers (AID 1259344; active = well fitted curve in the direction sought with a large enough effect; an effect the other way counts as inactive or inconclusive)
Method in brief: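 HepG2 cells on collagen I, attached 4 h at 37 C, were co-treated with compound and LipidTOX Red dye for 24 h at 37 C, then fixed with paraformaldehyde plus Hoechst 33342 and imaged by high-content microscopy for phospholipid accumulation.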

Measured: Potency

Chain of Estrogen receptor (Homo sapiens) (P03372 whole entry, looked up): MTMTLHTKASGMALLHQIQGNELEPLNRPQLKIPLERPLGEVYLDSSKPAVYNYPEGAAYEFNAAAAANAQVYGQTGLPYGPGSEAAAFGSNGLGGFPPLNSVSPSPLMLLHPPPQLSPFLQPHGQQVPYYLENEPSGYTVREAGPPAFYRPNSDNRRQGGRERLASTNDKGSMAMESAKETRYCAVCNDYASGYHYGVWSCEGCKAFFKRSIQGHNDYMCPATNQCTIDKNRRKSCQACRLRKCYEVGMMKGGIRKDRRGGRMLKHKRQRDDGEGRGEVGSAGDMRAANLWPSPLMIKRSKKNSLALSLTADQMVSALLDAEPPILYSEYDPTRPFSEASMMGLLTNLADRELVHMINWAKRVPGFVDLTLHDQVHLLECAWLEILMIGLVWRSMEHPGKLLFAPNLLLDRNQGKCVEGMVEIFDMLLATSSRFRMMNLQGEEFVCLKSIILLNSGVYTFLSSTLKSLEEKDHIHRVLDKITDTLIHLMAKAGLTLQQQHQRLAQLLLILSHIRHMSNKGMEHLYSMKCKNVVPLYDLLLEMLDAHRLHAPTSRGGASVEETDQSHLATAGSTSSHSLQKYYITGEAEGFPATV
Chain of Androgen receptor (Homo sapiens) (P10275 whole entry, looked up): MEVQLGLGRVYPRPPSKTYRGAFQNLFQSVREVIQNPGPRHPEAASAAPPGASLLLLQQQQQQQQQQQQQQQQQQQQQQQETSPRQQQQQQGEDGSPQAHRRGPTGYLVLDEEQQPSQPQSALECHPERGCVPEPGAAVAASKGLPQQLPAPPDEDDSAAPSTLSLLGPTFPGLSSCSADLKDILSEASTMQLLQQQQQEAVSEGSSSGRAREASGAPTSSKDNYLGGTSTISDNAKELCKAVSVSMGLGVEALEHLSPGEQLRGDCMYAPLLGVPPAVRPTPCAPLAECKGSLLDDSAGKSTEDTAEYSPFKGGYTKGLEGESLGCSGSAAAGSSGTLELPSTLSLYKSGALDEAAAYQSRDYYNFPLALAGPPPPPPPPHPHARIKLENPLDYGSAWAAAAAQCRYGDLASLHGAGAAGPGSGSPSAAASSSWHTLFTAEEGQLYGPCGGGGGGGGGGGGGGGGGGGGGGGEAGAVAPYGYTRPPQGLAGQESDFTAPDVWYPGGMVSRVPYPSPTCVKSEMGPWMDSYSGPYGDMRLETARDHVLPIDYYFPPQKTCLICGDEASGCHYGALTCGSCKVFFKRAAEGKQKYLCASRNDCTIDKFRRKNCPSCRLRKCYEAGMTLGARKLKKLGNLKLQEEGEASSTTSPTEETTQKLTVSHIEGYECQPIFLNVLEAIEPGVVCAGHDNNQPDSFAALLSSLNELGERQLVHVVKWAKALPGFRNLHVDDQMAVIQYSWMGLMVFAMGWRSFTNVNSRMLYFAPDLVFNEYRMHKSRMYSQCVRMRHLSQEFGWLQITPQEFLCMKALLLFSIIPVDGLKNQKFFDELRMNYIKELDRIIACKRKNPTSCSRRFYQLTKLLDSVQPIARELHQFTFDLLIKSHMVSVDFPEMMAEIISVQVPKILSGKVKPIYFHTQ

O=c1[nH]nc(-c2ccc([N+](=O)[O-])o2)o1
inactive: [1] | [2] | [3] | [4] | [5] | [6] | [7] | [8] | [9] | [10] | [11] | [12] | [13] | [14]

SCCOCCOCCS
inactive: [1] | [2] | [3] | [4] | [5] | [6] | [7] | [9] | [10] | [11] | [15] | [16] | [13] | [17]

Cc1cc(N)n(-c2ccccc2)n1
inactive: [1] | [2] | [3] | [4] | [5] | [6] | [7] | [8] | [9] | [11] | [15] | [16] | [12] | [14] | [17]
active: [13] 27.3 µM

C[C@H]1C[C@H]2[C@@H]3CCC4=CC(=O)C=C[C@]4(C)[C@@]3(F)[C@@H](O)C[C@]2(C)[C@@]1(O)C(=O)COP(=O)(O)O
inactive: [1] | [2] | [3] | [4] | [5] | [6] | [7] | [8] | [9] | [11] | [15] | [16] | [12] | [13] | [18] | [17]

C[C@H](N)C(=O)N[C@@H](C)C(=O)NC1[C@H]2CN(c3nc4c(cc3F)c(=O)c(C(=O)O)cn4-c3ccc(F)cc3F)C[C@@H]12 (some centres undefined)
inactive: [1] | [2] | [3] | [4] | [5] | [6] | [7] | [9] | [10] | [11] | [15] | [16] | [19] | [13] | [14] | [18] | [17]

O=C(O)c1cc(C(=O)O)cc([N+](=O)[O-])c1
inactive: [1] | [2] | [3] | [4] | [5] | [6] | [7] | [8] | [9] | [10] | [11] | [15] | [16] | [13] | [18] | [17]

CC1=C(C)C(=O)C(C(CCCCCC(=O)O)c2ccccc2)=C(C)C1=O (centres undefined)
active: [8] 10.7 µM
inactive: [1] | [2] | [3] | [4] | [5] | [6] | [7] | [9] | [11] | [15] | [16] | [12] | [20] | [13] | [14]

O=C(O)c1ccc2cc(O)ccc2c1
inactive: [1] | [2] | [3] | [4] | [5] | [6] | [7] | [8] | [9] | [11] | [15] | [16] | [12] | [13] | [14] | [18] | [17]

Nc1ccc(-c2ccc(F)cc2)cc1
inactive: [1] | [2] | [3] | [4] | [5] | [6] | [7] | [9] | [10] | [11] | [15] | [16] | [12] | [14] | [17]

O=C(NC1CCN(CCc2c[nH]c3ccccc23)CC1)c1ccccc1
inactive: [1] | [2] | [3] | [4] | [5] | [6] | [9] | [10] | [11] | [15] | [16] | [14] | [17]
active: [7] 8.49 µM | [8] 9.52 µM

CC(=O)Nc1cccc(N)c1
inactive: [1] | [2] | [3] | [4] | [5] | [6] | [7] | [8] | [9] | [11] | [15] | [16] | [12] | [13] | [14] | [18] | [17]

CCc1ccc2c(c1)C(=O)c1ccccc1C2=O
active: [13] 0.77 µM
inactive: [1] | [2] | [3] | [4] | [5] | [6] | [7] | [8] | [9] | [11] | [15] | [16] | [12] | [14] | [17]

O=Cc1ccc([N+](=O)[O-])cc1
inactive: [1] | [2] | [3] | [4] | [5] | [6] | [7] | [8] | [9] | [11] | [15] | [16] | [12] | [13] | [14] | [17]

CCC(=O)O[C@@H]1C[C@H]2CC[C@]1(C)C2(C)C
inactive: [1] | [2] | [3] | [4] | [5] | [6] | [7] | [8] | [9] | [10] | [11] | [15] | [16] | [13] | [14] | [18] | [17]

Nc1ccccc1Nc1ccccc1
inactive: [1] | [2] | [3] | [4] | [5] | [6] | [7] | [9] | [10] | [11] | [15] | [16] | [13] | [14]
active: [18] 68.8 µM | [17] 54.6 µM

CCOc1ccc(NC(C)=O)cc1N
inactive: [1] | [2] | [3] | [4] | [5] | [6] | [7] | [8] | [9] | [11] | [15] | [16] | [19] | [12] | [13] | [18]
